# Laboratory results from the supplement of paper PMC6897291.
# System: RIVA
# Experiment: growth inhibition by drug alone (1 - RLU/untreated control) (fraction); higher = stronger inhibition
# Conditions: 177Lu-lilotomab satetraxetan 0 ug/ml
# Experimental: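 RIVA (RI-1) ABC-DLBCL cells were pretreated or not for 18 h with 0.5 ug/ml 177Lu-lilotomab satetraxetan (600 MBq/mg), washed and seeded (3000 cells/well) on 384-well plates pre-printed with the Selleck Cambridge Cancer Compound library. Viability was read by RealTime-Glo luminescence on days 3-6 after seeding. Effect = 1 - RLU/mean RLU of the 48 untreated no-drug control wells per plate; Bliss score = (M-E)/(1-Fa).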
SMILES,"growth inhibition by drug alone (10 nM, time (day): 3)","growth inhibition by drug alone (10 nM, time (day): 4)","growth inhibition by drug alone (10 nM, time (day): 5)","growth inhibition by drug alone (10 nM, time (day): 6)","growth inhibition by drug alone (100 nM, time (day): 3)","growth inhibition by drug alone (100 nM, time (day): 4)","growth inhibition by drug alone (100 nM, time (day): 5)","growth inhibition by drug alone (100 nM, time (day): 6)"
C[C@]12CCC(=O)C(O)=C1CC[C@@H]1[C@@H]2CC[C@]2(C)C(=O)CC[C@@H]12 [Formestane],-0.227,-0.249,-0.286,-0.391,-0.322,-0.306,-0.36,-0.445
CC(C)[C@]12O[C@H]1[C@@H]1O[C@]13[C@]1(O[C@H]1C[C@H]1C4=C(CC[C@@]13C)C(=O)OC4)[C@@H]2O [Triptolide],0.376,0.671,0.753,0.792,0.907,0.934,0.957,0.967
CCC1(c2ccc(N)cc2)CCC(=O)NC1=O (stereo not given) [Aminoglutethimide (Cytadren)],-0.0651,-0.101,-0.237,-0.445,-0.578,-0.484,-0.518,-0.688
CC(O)(CS(=O)(=O)c1ccc(F)cc1)C(=O)Nc1ccc(C#N)c(C(F)(F)F)c1 (stereo not given) [Bicalutamide (Casodex)],0.121,0.0197,-0.0376,-0.206,0.0203,-0.00253,-0.0289,-0.0827
O=C(O)c1nn(Cc2ccc(Cl)cc2Cl)c2ccccc12 [Lonidamine],0.0283,0.0585,0.0114,-0.393,-0.419,-0.301,-0.332,-0.381
